Bioassay records from PubChem BioAssay.
This is a sample that favours compounds with a hit; in the whole collection about 27% have one here.
CYP2C19 inh – inhibitors of human CYP2C19; P33261; CYP2C19 Supersomes, luciferin-H EGE luminescence, 30 min; inhibition, % at 5 µM; hit rate 21% among 96,000;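 active = CYP2C19 inhibition above a set limit at 5 µM in the primary screen, cut at about 50% in these data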
CYP2C9 act – CYP2C9 (human) activation; P11712; recombinant CYP2C9, luciferin-H conversion, luminescence; active compounds read high; factor 1 = untreated enzyme, 0 = blocked; activation factor at 5 µM; hit rate 1.4% among 96,000;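 active = activation factor of 2 or more for CYP2C9 at a 5 µM dose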
Target sequence (P11712 whole entry, looked up): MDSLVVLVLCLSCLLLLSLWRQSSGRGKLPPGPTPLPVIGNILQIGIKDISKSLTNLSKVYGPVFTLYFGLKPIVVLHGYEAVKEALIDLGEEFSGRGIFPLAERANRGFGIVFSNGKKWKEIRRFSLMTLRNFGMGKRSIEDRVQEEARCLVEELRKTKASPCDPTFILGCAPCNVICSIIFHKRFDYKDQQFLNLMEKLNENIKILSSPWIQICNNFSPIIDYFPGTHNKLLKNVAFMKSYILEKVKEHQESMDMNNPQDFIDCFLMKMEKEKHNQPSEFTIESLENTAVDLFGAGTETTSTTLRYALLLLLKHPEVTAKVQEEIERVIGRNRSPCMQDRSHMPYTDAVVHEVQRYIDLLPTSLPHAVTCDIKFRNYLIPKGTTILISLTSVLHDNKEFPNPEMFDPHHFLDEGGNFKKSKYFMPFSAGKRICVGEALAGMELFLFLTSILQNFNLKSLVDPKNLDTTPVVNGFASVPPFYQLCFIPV
sEH inhibitor – soluble epoxide hydrolase (human) inhibition. hit rate 0.34% among 91,000. inhibition, % at 2 µM. recombinant human sEH enzymatic activity assay. P34913; in the data active = inhibition above about 80%
CYP2C9 inhib – blocks human cytochrome P450 2C9; AID 777; P11712; CYP2C9 Supersomes, luciferin-H conversion, luminescence; inhibition, % at 5 µM; hit rate 20% among 96,000;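 active = blocking of liver enzyme CYP2C9 beyond about 50% at 5 µM, limit read from the data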
sEH act – increases human soluble epoxide hydrolase activity | AID 717 | activation, % at 2 µM | hit rate 0.04% among 91,000 | P34913 | purified human sEH enzymatic activity, activator screen; in the data active = activation above about 37%
CYP2C19 act – activators of human cytochrome P450 2C19; P33261; recombinant CYP2C19, luciferin-H EGE luminescence; active compounds read high; 0 = fully inhibited enzyme, 1 = untreated enzyme; activation factor at 5 µM; 96,000 tested, under 10 active;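 active = activation factor of at least 2 at 5 µM in the primary screen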
Each line names hits and unclear results; the compound was inactive in the other large screens.

CCOC(=O)c1nnn(-c2ccccc2)c1C	none (no result: CYP2C19 inh, CYP2C9 act, CYP2C9 inhib, CYP2C19 act)
CCOC(=O)c1c(NC(=O)Cn2nc([N+](=O)[O-])c(Br)c2C)sc2c1CCC(C)C2 (centres undefined)	none
O=C(NC1CC2CCCC(C1)N2S(=O)(=O)c1ccccc1)C1CCCCC1 (centres undefined)	CYP2C9 inhib 60
COCC(=O)Oc1c(S(=O)(=O)c2ccc(C)cc2)c(C)nn1-c1ccccc1	CYP2C9 inhib 81 (no result: sEH inhibitor, sEH act)
Clc1ccc(Cl)c(-c2ccc(/C=N/c3ncn[nH]3)o2)c1	CYP2C9 act 2.9
COc1ccc2c(CC(=O)N(C)CC3COc4ccccc4O3)coc2c1 (centres undefined)	CYP2C19 inh 99, CYP2C9 inhib 88
O=C(NCC1CCCO1)c1sc(=S)n2c1[nH]c(=O)c1ccc(C(=O)N3CCCCC3)cc12 (centres undefined)	CYP2C9 inhib 86.5 (no result: sEH inhibitor, sEH act)
COc1cccc(C(=O)CSc2nnnn2C)c1	CYP2C19 inh 71.8
CCOC(=O)Cn1nnnc1CN(Cc1ccccc1)Cc1cc2cc(CC)ccc2[nH]c1=O	CYP2C9 inhib 62 (no result: sEH inhibitor, sEH act)
COc1cc(=O)[nH]c(SCc2c(F)c(F)c(F)c(F)c2F)n1	CYP2C9 inhib 50.5
COc1ccc(NC(=O)/C(Cl)=C(/Cl)S(=O)(=O)Cc2ccc(C)cc2)cn1	CYP2C9 inhib 53
Cc1ccc(CNC(=O)c2ccc(CNc3c(N4CCCC4)c(=O)c3=O)cc2)cc1	CYP2C19 inh 80, CYP2C9 inhib 51
O=c1[nH]c(N2CCCCC2)nc2c1CCCC2	none
CCC1=Nc2ccccc2NC2=C1C(=O)CCC2	CYP2C19 inh 62.9
Cn1c(=O)c2c(nc(-n3ccnc3)n2Cc2ccc([N+](=O)[O-])cc2)n(C)c1=O	none
Cc1ccc(/C([O-])=C(/C(=S)NCc2ccco2)[n+]2ccccc2)cc1	none
CCCCN(CCCC)S(=O)(=O)c1ccc(NC(=O)CN2CCOCC2)cc1	CYP2C19 inh 72, CYP2C9 inhib 91
CCOC(=O)c1c(CN2CCCCC2)n(C)c2cc(Br)c(O)cc12	CYP2C19 inh 71
COc1ccc(N2C(=O)c3ccc(NC(C)=O)cc3C2=O)cc1	CYP2C9 inhib 55
COc1ccc2[nH]c(C(=O)O)c(NS(=O)(=O)c3ccc(Cl)s3)c2c1	CYP2C19 inh 78.9, CYP2C9 inhib 99.0
CCOC(=O)CCP(=O)(O)C(C)(O)c1ccccc1 (centres undefined)	none
CCn1c(SCC(=O)c2ccc(Cl)cc2)nnc1-c1ccoc1C	CYP2C19 inh 66
O=C(NCc1ccco1)C1CCCN1C(=O)NCc1ccccc1 (centres undefined)	none
O=C(CSc1nnc(-c2cccnc2)n1-c1ccccc1)Nc1ccccn1	none
O=C(c1ccccc1)N1CCCCC(S(=O)(=O)c2ccc3ccccc3c2)C1=O (centres undefined)	CYP2C19 inh 54
Cc1ccc(NC2=C(Cl)C(=O)OC2NC(=O)c2ccccc2)cc1 (centres undefined)	none (no result: CYP2C19 inh, CYP2C9 act, CYP2C9 inhib, CYP2C19 act)
Cc1ccc(NC(=S)NNc2ncc(C(F)(F)F)cc2Cl)c(C)c1	CYP2C19 inh 67
COc1ccsc1C(=O)N1CCN(Cc2ccc3c(c2)OCO3)CC1	CYP2C19 inh 85
Cc1ccc(N2CC(C(=O)N3CCc4ccccc43)CC2=O)cc1 (centres undefined)	none (no result: sEH inhibitor, sEH act)
CC1=N/C(=C\c2ccc([N+](=O)[O-])cc2)C(=O)N1c1cc(Cl)ccc1C	none
Cc1cc(C)nc(N2CCCC(C(=O)NCCc3cccc(F)c3)C2)n1 (centres undefined)	none (no result: sEH inhibitor, sEH act)
O=C(Cn1ncc2c(=O)oc3ccccc3c21)N1CCCc2ccccc21	CYP2C9 inhib 67
COc1ccc(S(=O)(=O)N(CC(C)C)CC(C)C)c2cccnc12	CYP2C9 inhib 91.7
COc1cc(OC)cc(C(=O)NC2CC3CCC(C2)N3Cc2ccco2)c1 (centres undefined)	none
Cc1ccc(S(=O)(=O)N2CCCC(C(=O)NCCC3=CCCCC3)C2)cc1 (centres undefined)	sEH inhibitor 82
CSc1ccc(CNc2ccc(C)cc2)cc1	CYP2C19 inh 86.6
COc1ccc(C2C(C(C)=O)=C(C)N=c3s/c(=C\c4ccc5c(c4)OCO5)c(=O)n32)c(OC)c1 (centres undefined)	none (no result: CYP2C19 inh, CYP2C9 act, CYP2C9 inhib, CYP2C19 act)
Cc1[nH]c(C)c2c(=O)n(-c3ccccc3)ncc12	none
CC(=O)/C(=C/N(C)C)Sc1ccc(C)cc1	CYP2C19 inh 73.4
COc1ccc(F)cc1S(=O)(=O)N1CC(C)CC(C)C1 (centres undefined)	CYP2C19 inh 64.9
Nc1c(S(=O)(=O)c2cccs2)c2nc3ccccc3nc2n1CC1CCCO1 (centres undefined)	none
COc1ccc(-n2c(SCC(=O)Nc3nc(C)cs3)nnc2-c2ccoc2C)cc1	none (no result: CYP2C19 inh, CYP2C9 act, CYP2C9 inhib, CYP2C19 act)
Cc1cc2oc(=O)cc(CN3CCc4ccccc43)c2cc1Cl	CYP2C19 inh 79, CYP2C9 inhib 61
CCOC(=O)c1c(N)sc(C(=O)N2CCCC(C(N)=O)C2)c1C (centres undefined)	none (no result: CYP2C19 inh, CYP2C9 act, CYP2C9 inhib, CYP2C19 act)
CN(C)C(=O)CCc1nc(-c2ccc(C(C)(C)C)cc2)no1	none
CCOC(=O)N1CCN(c2c(F)cc3[nH]c(=S)[nH]c3c2Br)CC1	CYP2C9 inhib 70
Cn1c(=O)n(CC(=O)Nc2ccccc2)c2ccccc21	none (no result: sEH inhibitor, sEH act)
CC(C)c1nc2ccccc2c2nnc(SCC(=O)NCc3ccco3)n12	CYP2C19 inh 98, CYP2C9 inhib 76
COC(=O)C1=C(N)Oc2cc(C)n(CC3CCCO3)c(=O)c2C1c1ccc(Cl)cc1 (centres undefined)	CYP2C19 inh 67, CYP2C9 inhib 57
CCC(=O)NS(=O)(=O)c1cccnc1Nc1ccc(Cl)cc1	CYP2C9 inhib 96
COc1ccc(Br)cc1S(=O)(=O)N1CCOCC1	none
O=C(c1cn(-c2ccccc2)nc1-c1cccs1)N1CCN(c2ccccc2)CC1	CYP2C19 inh 96.3, CYP2C9 inhib 97.7
CCOC(=O)COc1ccc(S(=O)(=O)NCc2ccco2)cc1	CYP2C19 inh 73
O=C(CSc1nnnn1Cc1ccccc1)N1CCN(c2ccccc2)CC1	none
COc1cccc(NC(=O)c2cccs2)c1	CYP2C19 inh 54
CCN(C(=O)c1ccnc(C(C)(C)C)c1)c1ccccc1	CYP2C19 inh 60.6
CC1CCCCN1C(=O)c1cc(F)c(F)cc1Cl (centres undefined)	none
O=S(=O)(c1ccc(Oc2ccc(Cl)cc2)c(S(=O)(=O)N2CCCCC2)c1)N1CCCCC1	none
